Rows were chosen to be rich in hits. Some 2.2% of all compounds tested hit in one or more screens of this group.
PLK1 PBD inh: blocks phosphopeptide binding to human Plk1 polo box domain. P53350. Plk1 PBD phosphopeptide binding, fluorescence polarization. inhibition, %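 (tested at about 20 µM)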. 97,000 tested, 0.13% active. AID 693; in the data active = inhibition above about 34%, passing the limit was not always enough
IL1B NFkB inh: blocks IL-1B driven NFkB nuclear translocation in HUVEC cells; AID 796; 94,000 tested, 0.43% active; HUVEC IL-1B NFkB p65 nuclear translocation imaging; inhibition, % at 2 µM;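 active = inhibition above about 30% together with a positive call from visual inspection of the well image, limit read from the data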;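 also: nuclear over cytoplasmic p65 intensity ratio measured by imaging; 0% = IL-1B stimulated DMSO wells and 100% = unstimulated DMSO wells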
PLK1 inh: PLK1 (human) kinase inhibition | P53350 | recombinant PLK1 kinase, TR-FRET peptide phosphorylation | inhibition, % at 10 µM | 97,000 tested, 0.53% active | AID 619;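 active = inhibition of 50% or more in the single-concentration screen; inactive = inhibition below 50%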;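 also: 0% = DMSO max control and 100% = H-89 dihydrochloride min control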
NFkB transloc pot: enhances IL-1B driven NFkB nuclear translocation; 94,000 tested, 0.3% active; HUVEC IL-1B NFkB p65 nuclear translocation imaging; AID 819; activation, % at 2 µM;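 active = activation above 40%, about the mean plus 3 SD, also judged a hit on visual image review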;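 also: percent activation is computed from the nuclear over cytoplasmic p65 intensity ratio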
Pyk2 oligo antag: antagonists of human Pyk2 oligomerization | Q14289 | Q293 cells, Pyk2 FERM NanoBiT luminescence; hits give low values | z-score (the deposit names both 25 µM and 10 µM) | 99,000 tested, 0.83% active;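 active = Z-score of -3 or lower, scaled per plate to the spread of control and sample wells; inactive = z-score above -3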;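 also: negative z-score means lost luminescence so less FERM oligomerization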
Target sequence (Q14289 whole entry, looked up): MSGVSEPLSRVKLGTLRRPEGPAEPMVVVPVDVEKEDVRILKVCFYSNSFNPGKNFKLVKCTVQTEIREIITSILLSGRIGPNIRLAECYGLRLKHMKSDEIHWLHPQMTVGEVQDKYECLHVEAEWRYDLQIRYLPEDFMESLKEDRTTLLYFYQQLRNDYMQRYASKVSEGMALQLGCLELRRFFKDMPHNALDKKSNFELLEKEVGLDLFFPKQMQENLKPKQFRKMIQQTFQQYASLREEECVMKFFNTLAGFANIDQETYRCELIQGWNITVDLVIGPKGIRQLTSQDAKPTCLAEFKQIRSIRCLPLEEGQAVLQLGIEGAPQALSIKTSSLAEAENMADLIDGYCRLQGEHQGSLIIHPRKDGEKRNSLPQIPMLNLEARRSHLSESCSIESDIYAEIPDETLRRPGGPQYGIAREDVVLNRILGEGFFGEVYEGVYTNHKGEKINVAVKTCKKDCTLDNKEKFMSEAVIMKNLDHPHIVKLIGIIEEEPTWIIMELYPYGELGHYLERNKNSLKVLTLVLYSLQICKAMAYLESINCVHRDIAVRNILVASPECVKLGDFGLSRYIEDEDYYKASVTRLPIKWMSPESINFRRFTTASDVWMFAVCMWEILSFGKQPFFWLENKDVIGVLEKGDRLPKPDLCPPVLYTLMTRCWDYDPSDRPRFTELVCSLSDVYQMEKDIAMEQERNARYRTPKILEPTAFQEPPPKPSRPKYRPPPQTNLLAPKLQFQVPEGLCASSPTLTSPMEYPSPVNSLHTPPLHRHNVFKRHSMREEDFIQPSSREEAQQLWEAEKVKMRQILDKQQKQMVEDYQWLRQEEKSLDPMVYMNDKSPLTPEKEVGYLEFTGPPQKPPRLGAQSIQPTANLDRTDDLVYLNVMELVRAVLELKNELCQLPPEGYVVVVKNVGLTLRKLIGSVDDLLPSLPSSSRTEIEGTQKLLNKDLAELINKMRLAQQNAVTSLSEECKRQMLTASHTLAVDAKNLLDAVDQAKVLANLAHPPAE
IL1B cytotox: toxic to HUVEC cells under IL-1B stimulation. 94,000 tested, 0.41% active. HUVEC cell count loss, Hoechst imaging, IL-1B stimulated. cell count reduction, % at 2 µM;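 active = cell count reduction more than 3 SD above the screen-wide mean, cut at about 70% in these data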;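 also: normalized per plate to untreated control cells as the no-loss baseline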
* hit, by the source's call; ? = inconclusive; / = not tested or not shown.

SMILES	PLK1 PBD inh	IL1B NFkB inh	PLK1 inh	NFkB transloc pot	Pyk2 oligo antag	IL1B cytotox
CC(C)c1[nH]nc2c1C(Cc1ccccc1)C(C#N)=C(N)O2 (configuration not stated)	33.2	-3.6	-1.6	3.6	0.39	25.8
Cc1cccc(-c2nnc3n2N=C(c2ccccc2)CS3)c1	-17.6	-12.8	-9.3	12.8	-1.71	-208.6
CCc1nnc(NC(=O)C2c3ccccc3Oc3ccccc32)s1	-6.8	-8.2	-11.6	8.2	-1.95	-12.7
c1ccc(-c2cc3c(ccc4nonc43)nn2)cc1	-13.5	-56.6	-10.6	56.6*	-0.32	27.4
Cc1ccc([N+](=O)[O-])cc1N=C(c1cccc([N+](=O)[O-])c1)N1CCOCC1	9.1	9.7	-12.5	-9.7	-1.36	4.4
Cc1ccc(CS(=O)(=O)CCC(=O)N2CCOCC2)cc1	15.6	-1.4	-4.7	1.4	0.53	0.6
O=[N+]([O-])c1ccc(C(=Nc2cccc3ccccc23)N2CCOCC2)cc1	4.5	-14.6	-9.0	14.6	-3.53*	-16.0
Cc1oc2c(CN(C)C)c(O)ccc2c(=O)c1-c1cscn1	2.3	10.1	-19.3	-10.1	1.15	18.0
O=c1[nH]c(CN2CCN(C/C=C/c3ccccc3)CC2)nc2cc(Cl)ccc12	-18.2	-35.6	69.2*	35.6	0.3	-11.5
CCCCN1C(=O)NC2NC(=O)NC21 (configuration not stated)	13.3	-4.7	-5.4	4.7	0.7	33.0
CC1CCCCC1NC(=O)c1nn(C)c(=O)c2ccccc12 (configuration not stated)	-25.0	-78.2	-16.0	78.2*	0.39	-8.6
Cn1c(CSCc2ccccc2Cl)nnc1SCC(=O)Nc1nccs1	-21.0	0.1	65.1*	-0.1	0.73	-12.2
CN1/C(=C/C(=O)c2nc(S(C)(=O)=O)ncc2Cl)C(C)(C)c2ccccc21	-7.5	7.6	-7.1	-7.6	-3.78*	-1.5
CCCCn1ccnc1C(=O)c1cccc(S(=O)(=O)N2CC(C)CC(C)C2)c1 (configuration not stated)	-9.5	-7.4	-2.9	7.4	-2.07	-22.5
CC(C)c1nc2n[nH]c(N)c2c2c1CSC(C)(C)C2	-13.8	-4.8	58.9*	4.8	0.27	-223.1
O=C(c1cc2ccccc2oc1=O)N(Cc1ccccc1)Cc1ccc2c(c1)OCO2	-20.1	-6.4	-0.1	6.4	-3.14*	17.0
COC(=O)C1=C(C)N(c2ccc(Cl)c(Cl)c2)C(=O)C1	-13.0	-55.4	-12.4	55.4*	-0.54	-13.2
O=C(Nc1cccc(C(=O)N2CCCCCC2)c1)c1ccco1	13.8	14.4	-12.7	-14.4	-0.17	72.2*
N#Cc1cc2c(nc1SCC1COc3ccccc3O1)CCC2 (configuration not stated)	-33.0	19.6	-15.5	-19.6	-1.49	2.5
NC(=O)/C=C\C(=O)Nc1cccc(C(F)(F)F)c1	3.2	-30.1	-2.4	-94.1	0.6	83.7*
COC(=O)c1ccc(C(=O)OC)c(NC(=O)CN(c2ccc3c(c2)OCO3)S(C)(=O)=O)c1	22.7	-7.8	-8.5	7.8	-1.16	19.7
CCCn1c(NCc2ccccn2)nc2ccccc21	30.4	95.8*	-14.7	-95.8	0.95	92.2*
CCCCCCCCCCCC(=O)N/N=C/c1ccco1	-23.1	22.3	-3.8	-22.3	1.62	-7.8
CC(=O)N1CCc2cc(C(=O)CN3CCCN(Cc4ccc(F)cc4)C3)ccc21	19.3	1.0	67.8*	-1.0	/	-38.9
Cc1cc(=O)oc2c1ccc1oc(/C(=N/O)c3ccccc3)c(C)c12	9.4	-4.1	-5.8	4.1	-3.69*	-17.9
SMILES	PLK1 PBD inh	IL1B NFkB inh	PLK1 inh	NFkB transloc pot	Pyk2 oligo antag	IL1B cytotox
Cc1cc(O)cc(O)c1-c1onc(C(F)(F)F)c1-c1cscn1	15.4	1.7	58.0*	-1.7	0.62	2.9
Cc1nc(-c2cccc(S(=O)(=O)N3CC(C)CC(C)C3)c2)cs1 (configuration not stated)	-10.6	-27.5	-0.5	27.5	-3.04*	-8.0
N#CC1=C(N)Oc2cc(Nc3ccccc3)ccc2C1c1ccncc1 (configuration not stated)	-12.9	-1.6	-3.2	1.6	-2.47	-28.6
Cc1cc(C)c(C#N)c(SCC(=O)OC2CCCCC2)n1	/	/	/	/	-0.6	/
CC(CNC(=O)CC(C)(C)C)NC(=O)CC(C)(C)C (configuration not stated)	-9.1	-6.4	3.6	6.4	-0.13	-11.6
CC1CCN(C(=O)CSc2nnc(CNc3ccc(F)cc3)n2Cc2ccco2)CC1	-21.0	31.9*	-1.6	-31.9	2.26	84.5*
CCOC(=O)c1ccc(OCc2c(C)noc2C)cc1	17.6	-21.4	-7.2	21.4	-0.51	-0.8
O=S(=O)(NCc1cccnc1)c1ccc(Cl)s1	1.6	58.6*	-8.5	-58.6	1.54	89.9*
COc1ccc2oc3cc(C)[n+]([O-])c(-c4ccc(Cl)cc4)c3c2c1	/	/	/	/	1.92	/
CCC(C)OC(=O)C1=C(C)O[C@]23OC(N)=C(C#N)[C@]12C(=O)c1ccccc13 (some centres not stated)	8.9	-2.5	-2.9	2.5	1.58	2.7
CCCCC(CC)CNC(=O)c1cccs1 (configuration not stated)	-4.8	-11.4	7.8	11.3	-0.88	-40.3
Cc1cc(C)c(C#N)c(SCc2ccccc2)n1	-15.7	20.3	-9.5	-20.3	-0.58	91.4*
CC1(C)C(=O)Nc2ccccc2N1C(=O)COC(=O)c1ccc(Cl)c(S(=O)(=O)NCc2ccccc2)c1	11.3	9.3	-31.6	-9.3	-2.36	-35.6
O=[N+]([O-])c1ccc(-c2nnc(CSc3nc(-c4ccccc4)nc4ccc(F)cc34)o2)cc1	-19.7	-52.5	-9.3	?	/	-59.6
Cc1ccc(NC(=O)c2cc(NC(=O)CCC(=O)O)ccc2N2CCCCC2)cc1	-1.0	4.6	-4.4	-4.6	0.65	92.2*
CC(CC(=O)Nc1nncs1)c1ccccc1 (configuration not stated)	0.5	22.9	-6.5	-22.9	1.71	30.4
Cc1c(Cl)cccc1N1CC(C(=O)Nc2nccs2)CC1=O (configuration not stated)	-4.7	-4.2	53.4*	4.2	-0.48	-9.2
C=C(C)COc1ccc(-c2[nH]ncc2Oc2cccc(OC)c2)c(O)c1	5.3	18.9	-7.7	-18.9	-3.6*	-44.1
CCCCNCC(=O)Nc1sc(C)c(C)c1C(=O)OCC	-15.3	3.2	6.5	-3.2	-0.07	9.1
Cc1nn(-c2cc(N3CCNCC3)ccc2[N+](=O)[O-])c(=O)c2ccccc12	2.6	-15.4	-4.1	15.4	-0.28	-28.4
O=C(Nc1ccccc1N1CCN(C(=O)c2ccc(Cl)cc2)CC1)c1ccc2c(c1)OCO2	-16.6	-3.5	-5.3	3.5	-3.17*	-54.4
COc1ccc(NC(=O)COC(=O)CCCc2c[nH]c3ccccc23)cc1OC	-24.6	-10.2	-7.5	10.2	1.16	3.6
Cc1ccc(N2CC(C(=O)NCc3cccs3)CC2=O)cc1C (configuration not stated)	18.8	-4.1	-10.5	4.1	0.41	-17.0
Cc1cc(C)c(C#N)c(SCC(=O)c2ccc(Cl)cc2Cl)n1	-14.3	0.8	-4.0	-0.8	-1.65	-16.2
